# Measured values from PubChem BioAssay AID1981 (Southern Research Specialized Biocontainment Screening …, 2009).
# About 480 (22%) of roughly 2,200 compounds were called active. No rule for the calls is given here. The list is a sample of the results. Measured potencies and affinities stand elsewhere.
# Assay: S. Typhimurium GFP fluorescence modified counterscreen for PhoP regulon inhibitor project dose response (AID 1981);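 also: 0% = induced DMSO wells and 100% = uninduced wells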
# Settings: 4 h; series mostly up to 150 µM; inhibition: at the top concentration
row,Structure (SMILES),inhibition
1,N#Cc1ccc(N=c2ssnc2Cl)cc1,8.15% (inactive)
2,CC(C)CCNC(=O)C(c1ccco1)N(Cc1ccc(F)cc1)C(=O)c1snc(C(N)=O)c1N (configuration not stated),-5.54% (inactive)
3,COc1cc(C2C(C(=O)c3ccc(C)o3)=C(O)C(=O)N2CCc2ccccc2)ccc1O (configuration not stated),11.2% (inactive)
4,CC(C)(C)C1CCc2c(sc(NC(=O)c3cccs3)c2C(=O)N2CCCCC2)C1 (configuration not stated),8.2% (inactive)
5,NC(=O)c1c(NC(=O)CN2C(=O)CCC2=O)sc2c1CCCCC2,-16.9% (inactive)
6,CCOC(=O)c1c(NC(=O)Nc2ccc(C)cc2)sc2c1CCN(C)C2,-0.83% (inactive)
7,O=[N+]([O-])c1ccc(-n2nnnc2-c2ccccc2)c([N+](=O)[O-])c1,14.8% (inactive)
8,CN(C)C(CNC(=O)Nc1cccc(Cl)c1)c1cccnc1 (configuration not stated),3.94% (inactive)
9,Cc1cc2c(c(=O)n1C)C(Cc1ccccc1)C(C#N)=C(N)O2 (configuration not stated),-7.35% (inactive)
10,OC1(c2cccc(C(F)(F)F)c2)CCN(c2ncnc3c2[nH]c2ccccc23)CC1,3.4% (inactive)
11,COc1ccc2c(c1)CC/C(=C\Nc1ccc3c(c1)OCO3)C2=O,-7% (inactive)
12,COc1ccc(C2C=C(c3ccc(Cl)cc3)Nc3nc(NC(C)=O)nn32)cc1 (configuration not stated),-1.96% (inactive)
13,CCCSc1ncc(Cl)c(C(=O)Nc2ccc(S(=O)(=O)N3CC(C)OC(C)C3)cc2)n1 (configuration not stated),-15.2% (inactive)
14,O=C(NC1CC1)C1=NOC(CNc2ncc(C(F)(F)F)cc2Cl)C1 (configuration not stated),-16% (inactive)
15,O=C(NCc1cccnc1)c1cc2ccccc2oc1=O,-21.1% (inactive)
16,CC(=O)N1N=C(c2ccco2)CC1c1ccc(Br)cc1 (configuration not stated),22.8% (inactive)
17,O=C1NC(=O)C(=C2CCCCCC2)S1,16% (inactive)
18,Cc1ccc(-c2csc(N=C(N)N)n2)cc1,31.5% (inactive)
19,Clc1ccc(OCCN2CCN(c3ncnc4sccc34)CC2)cc1,-10.9% (inactive)
20,c1ccc(OCCCN2CCCC2)cc1,-12.3% (inactive)
21,COc1ccc(Br)cc1C(=O)NCc1cccnc1,-7.4% (inactive)
22,Clc1ccccc1OCCn1ccnc1,-5.79% (inactive)
23,NC(=O)N1OCC2COc3ccc4ccccc4c3C21 (configuration not stated),-6.03% (inactive)
24,Cc1ccccc1CS(=O)(=O)c1snnc1C,-7.82% (inactive)

row,Structure (SMILES),inhibition
1,O=C(CNC(=O)c1ccco1)OCC(=O)c1ccc2c(c1)CCCC2,6.72% (inactive)
2,Cc1cc(=O)[nH]c(N/N=C/c2c[nH]c3ccccc23)n1,-13.5% (inactive)
3,Fc1ccc(-c2n[nH]c(=S)n2/N=C/c2c[nH]c3ccccc23)cc1,-21.6% (inactive)
4,CSc1ccc(C(=O)/C=C/c2ccc(N)cc2)cc1,1.48% (inactive)
5,O=C(O)C1CCCN1S(=O)(=O)c1ccc2[nH]c(=O)c(=O)[nH]c2c1 (configuration not stated),1.08% (inactive)
6,Cc1cc(C)c(C#N)c(SCc2cn3ccccc3n2)n1,-6.87% (inactive)
7,CCS(=O)(=O)Nc1cc(C(=O)OC)ccc1C(=O)OC,-22.5% (inactive)
8,Cc1ccc(-n2nnnc2SCC(=O)Nc2ncc(Cc3ccccc3Cl)s2)cc1,5.85% (inactive)
9,CCOc1cc(CNn2cnnc2)ccc1OCC(=O)NC1CCCCC1,1.83% (inactive)
10,CCN(CCO)Cc1csc2ccccc12,-5.22% (inactive)
11,CCOc1ccccc1OCC(=O)Nc1ccc(S(=O)(=O)Nc2nc(C)cc(C)n2)cc1,-2.84% (inactive)
12,CCOCCCNC(=S)Nc1cc(C)cc(C)c1,-14.4% (inactive)
13,COc1cccc(-c2nc(-c3ccc(Br)o3)no2)c1,-17.1% (inactive)
14,CCN(CC)c1ccc(/C=C(\C#N)C(=O)NCc2ccco2)cc1,-8.76% (inactive)
15,Cc1ccc(NC(=S)NCCc2ccccc2)c(C)c1,-5.87% (inactive)
16,CCc1cccc(NC(=O)CCCSc2nc3ccccc3[nH]2)c1,11% (inactive)
17,Cc1cc(C)cc(-n2c(C)cc(C=C(C#N)C#N)c2C)c1,-13% (inactive)
18,CCCc1cnc(NCCNCC(O)COc2ccc(Cl)c(Cl)c2)nc1 (configuration not stated),-10.6% (inactive)
19,CCC(=O)c1ccc(OCC(O)CNCc2ccc(F)cc2)cc1 (configuration not stated),-5.96% (inactive)
20,CC(=O)Nc1ccc(NS(=O)(=O)c2ccc3c(c2)n(C)c(=O)n3C)cc1,-12.4% (inactive)
21,Cc1ccc(NC(NC(=O)c2ccccn2)C(Cl)(Cl)Cl)cc1 (configuration not stated),-12.7% (inactive)
22,O=C(NCc1ccco1)c1cccc(Nc2nc3ccc(Br)cc3[nH]2)c1,-5.31% (inactive)
23,COc1ccc(/C=N/NC(=O)c2ccc3c(c2)OCCO3)cc1[N+](=O)[O-],4.72% (inactive)
24,Cc1ccc(C(=O)N/N=C/c2ccc([N+](=O)[O-])s2)cc1,13.9% (inactive)

row,Structure (SMILES),inhibition
1,O=C(NC(=S)N1CCN(c2c(Cl)cccc2[N+](=O)[O-])CC1)c1cccs1,-9.8% (inactive)
2,O=C(Nc1cnn(Cc2ccc(F)cc2)c1)c1cnccn1,-5.34% (inactive)
3,Cc1ccccc1-n1nnnc1Sc1nnnn1-c1ccccc1,13.9% (inactive)
4,O=C1c2ccccc2C(=O)N1CCc1csc(-c2cccc(Cl)c2)n1,-17.8% (inactive)
5,O=C(COC(=O)/C=C/c1ccco1)Nc1cccc([N+](=O)[O-])c1,7.24% (inactive)
6,CCOc1ccc2c(c1)nc(SCC(=O)c1ccc(Br)s1)n2C,-4.82% (inactive)
7,CC(=O)Nc1c(O)nc(SCC(=O)N2CCN(c3ccc(F)cc3)CC2)[nH]c1=O,-0.15% (inactive)
8,Cc1c(Cl)cccc1NC(=O)CSCC(N)=O,-12.2% (inactive)
9,CSCC[C@H](NC(=O)Nc1ccc(C)cc1)C(=O)O,9.33% (inactive)
10,N#Cc1c(N)nc(SCC(=O)NC2CCCCC2)c(C#N)c1-c1ccc(Cl)cc1,-13.9% (inactive)
11,CCCCn1c(=N)n(CC(=O)C(C)(C)C)c2ccccc21,7.95% (inactive)
12,N=c1c2c(n(Cc3ccc(Br)cc3)c3c1CCC3)CCCC2,12.1% (inactive)
13,CCCCCCCCn1c2c(c(=N)c3c1CCC3)CCCC2,34.2% (inactive)
14,CCCCn1c(NCCO)nc2ccccc21,-8.11% (inactive)
15,CCCCC1CCC(C(=O)Nc2ccccc2)CC1 (configuration not stated),5.03% (inactive)
16,COC(=O)C(C)N1C(=O)S/C(=C\c2cc(C)n(-c3ccccn3)c2C)C1=O (configuration not stated),-11% (inactive)
17,Cc1ccc2nc(-c3ccc(Br)o3)oc(=O)c2c1,-2.46% (inactive)
18,O=C1N=c2ccccc2=C1c1[nH]c(=S)[nH]c1O,2.01% (inactive)
19,O=C1c2ccccc2-c2onc3ccc(NCc4ccco4)c1c23,-2.4% (inactive)
20,CCn1c(=N)n(CC(O)c2ccccc2)c2ccccc21 (configuration not stated),-4.05% (inactive)
21,Cc1ccc(/C=C/c2ccc(=O)n(Cc3ccccc3Cl)n2)cc1,6.88% (inactive)
22,[O-]/[N+](=C\c1ccncc1)c1ccccc1,-0.55% (inactive)
23,CCCn1c(NCCO)nc2ccccc21,-11.6% (inactive)
24,c1csc(C2Nc3cccc4cccc(c34)N2)c1,-2.56% (inactive)

row,Structure (SMILES),inhibition
1,Brc1ccc(NC2=Nc3ccccc3CC2)cc1,-2.31% (inactive)
2,O=C(Nc1cnn(Cc2ccc(Cl)cc2Cl)c1)c1noc2c1CCCC2,-15.3% (inactive)
3,Cc1cccc(-n2c(SCC(N)=O)nc3c(c2=O)C2(CCCC2)Cc2ccccc2-3)c1,7.03% (inactive)
4,COC(=O)c1sccc1NC(=O)c1csc2c1CCCC2,0.07% (inactive)
5,COc1ccc(NC(=O)CN2CCCCC2)c([N+](=O)[O-])c1,5.56% (inactive)
6,Oc1ccccc1CN1CCCN(Cc2ccccc2O)C1,2.41% (inactive)
7,CC(C)Cc1oc(C(=O)O)cc1CN1CCOCC1,1.81% (inactive)
8,Cc1ccc(Oc2ccc3c(c2)C(=O)N(c2ccc(S(=O)(=O)Nc4nccs4)cc2)C3=O)cc1,-19.4% (inactive)
9,COc1cc(OC)cc(C(=O)N[C@H](C(=O)OCC(=O)Nc2ccc(C(N)=O)cc2)C(C)C)c1,-7.59% (inactive)
10,COc1ccccc1-n1c(SCc2cc(=O)oc3cc(O)ccc23)nc2ccccc2c1=O,-5.8% (inactive)
11,COc1cccc(C2C3=C(Nc4[nH]n(-c5ccccc5)c(=O)c42)c2ccccc2C3=O)c1 (configuration not stated),5.13% (inactive)
12,CC(C)Oc1cccc(C(=O)NC(=S)Nc2ccccc2)c1,-7.54% (inactive)
13,CC(CO)(CO)NCc1ccc(-c2ccccc2)cc1,-6.59% (inactive)
14,Cc1cc(C(=O)NCc2ccco2)no1,4.98% (inactive)
15,Cc1cc(SCC(N)=O)nc(SCC(=O)c2ccccc2)n1,-20.2% (inactive)
16,COc1ccccc1NS(=O)(=O)c1cccc(C(=O)N/N=C/c2c(C)nn(-c3ccccc3)c2N2CCCC2)c1,26.4% (inactive)
17,CCC(C)n1c(O)c(C(c2ccccn2)c2c(O)n(C(C)CC)c(=S)[nH]c2=O)c(=O)[nH]c1=S (configuration not stated),-10.1% (inactive)
18,Cn1c(=O)c(=O)n(C)c2cc(S(=O)(=O)Nc3ccc4c(c3)OCCO4)ccc21,5.3% (inactive)
19,Cc1ccc(N(CC(=O)Nc2cccc(C)c2)S(=O)(=O)c2cccc3nonc23)cc1,-13.7% (inactive)
20,Nc1cc(N2CCCCC2)c(Cl)cc1[N+](=O)[O-],2.22% (inactive)
21,CCOc1ccc(-c2noc(CCCC(N)=O)n2)cc1OC,-23.5% (inactive)
22,CCOc1ccc(/C=C/C(=O)Nc2ccc(OC)cc2[N+](=O)[O-])cc1,-7.63% (inactive)
23,Nc1ccc(N(c2ccccc2)c2ccc(N)cc2)cc1,34.6% (inactive)
24,Cc1ccccc1C(=O)N(C)Cc1ccccc1,-6.23% (inactive)

row,Structure (SMILES),inhibition
1,CCC(CC)c1nnc(NC(=O)Oc2ccccc2)s1,0.33% (inactive)
2,CCOCc1nnc(NC(=O)COC)s1,-11.1% (inactive)
3,Cc1cc(C=O)c(C)n1-c1ccc(Oc2ccc([N+](=O)[O-])cn2)cc1,-14.5% (inactive)
4,CCCn1nnc(NC(=O)c2ccc(Br)o2)n1,-3.29% (inactive)
5,c1ccc2c(CCNCc3ccc4c(c3)OCO4)c[nH]c2c1,4.11% (inactive)
6,COc1ccccc1CNc1nc2nc(C)c(C)c(=O)n2[nH]1,7.23% (inactive)
7,Fc1ccc(CCNCc2cccc(Cl)c2)cc1,-5.69% (inactive)
8,COc1ccc(CCNC(=S)Nc2cccc3ccccc23)cc1,-13.8% (inactive)
9,Brc1cccc(CNCc2cccs2)c1,10.1% (inactive)
10,COc1cc(CNCc2cccs2)cc(Br)c1OC,-1.87% (inactive)
11,CCN(C(=O)COc1cc(=O)n(CC)c2ccccc12)c1cccc(Cl)c1,3.2% (inactive)
12,CCN(CC)S(=O)(=O)c1ccc2c(c1)nc(SCC(=O)N1CCOCC1)n2-c1ccccc1OC,1.44% (inactive)
13,O=c1ccc2ccc(Oc3ccc([N+](=O)[O-])cc3[N+](=O)[O-])cc2o1,12.6% (inactive)
14,O=C(CCN1CCc2ccccc2C1)Nc1ccccc1F,-10.2% (inactive)
15,CCCc1nc2c(o1)CC(CC(C)SCC)CC2=O (configuration not stated),-6.99% (inactive)
16,COc1ccc(S(=O)(=O)Nc2ccc(F)c(F)c2)cc1Cl,4.83% (inactive)
17,S=C(NCc1cccnc1)Nc1ccc(Cl)c(Cl)c1,8.92% (inactive)
18,CCc1cccc(C)c1NC(=S)NCc1cccn1C,-0.7% (inactive)
19,COC(=O)C1=C(CSc2nc3ccccc3o2)NC(=O)NC1c1cc(C)ccc1C (configuration not stated),13.2% (inactive)
20,CCn1c(SCc2nc3scc(-c4ccccc4)c3c(=O)[nH]2)nnc1-c1cccs1,18.2% (inactive)
21,COc1ccc2c(c1)OC1=C(C(=O)CCC1)C2C1=C(O)CCCC1=O (configuration not stated),7.41% (inactive)
